ChEMBL document CHEMBL1961873, “Compounds: GSK PKIS; Assays: Nanosyn kinase panel” (2012)

Tests used:
[1] = biological target: Ribosomal protein S6 kinase alpha-6 (Homo sapiens) (UniProt Q9UK32); settings: at 1 µM;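 further: each value is a mean inhibition of RSK4 from a GSK PKIS panel screen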
[2] = biological target: T1, Serine/threonine-protein kinase Sgk1 (Homo sapiens) (UniProt O00141); settings: at 0.1 µM
T1 sequence (whole entry): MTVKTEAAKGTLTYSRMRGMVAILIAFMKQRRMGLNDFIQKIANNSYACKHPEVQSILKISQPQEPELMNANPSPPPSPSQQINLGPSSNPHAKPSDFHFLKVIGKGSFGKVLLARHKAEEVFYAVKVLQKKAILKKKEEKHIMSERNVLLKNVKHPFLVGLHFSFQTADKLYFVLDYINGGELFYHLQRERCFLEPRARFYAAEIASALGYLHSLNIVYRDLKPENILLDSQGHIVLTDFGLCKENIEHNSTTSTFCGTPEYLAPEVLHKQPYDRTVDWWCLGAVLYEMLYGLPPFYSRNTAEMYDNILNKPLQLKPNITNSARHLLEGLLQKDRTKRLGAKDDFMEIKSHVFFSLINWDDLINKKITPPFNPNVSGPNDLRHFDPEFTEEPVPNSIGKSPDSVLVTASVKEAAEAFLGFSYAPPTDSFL

[3] = biological target: T1, Serine/threonine-protein kinase Sgk1 (Homo sapiens); settings: at 1 µM
[4] = biological target: T2, Serine/threonine-protein kinase Sgk2 (Homo sapiens) (UniProt Q9HBY8); settings: at 0.1 µM
T2 sequence (whole entry): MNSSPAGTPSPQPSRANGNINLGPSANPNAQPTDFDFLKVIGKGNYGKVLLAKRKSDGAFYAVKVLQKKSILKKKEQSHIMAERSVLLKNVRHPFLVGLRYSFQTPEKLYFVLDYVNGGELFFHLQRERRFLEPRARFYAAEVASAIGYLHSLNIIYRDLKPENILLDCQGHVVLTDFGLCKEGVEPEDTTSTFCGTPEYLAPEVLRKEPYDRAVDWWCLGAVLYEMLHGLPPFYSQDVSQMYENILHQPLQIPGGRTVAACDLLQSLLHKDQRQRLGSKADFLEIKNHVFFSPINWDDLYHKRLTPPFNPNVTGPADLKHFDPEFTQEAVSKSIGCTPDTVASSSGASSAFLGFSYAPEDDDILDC

[5] = biological target: T2, Serine/threonine-protein kinase Sgk2 (Homo sapiens); settings: at 1 µM
[6] = biological target: T3, Serine/threonine-protein kinase Sgk3 (Homo sapiens) (UniProt Q96BR1); settings: at 0.1 µM
T3 sequence (whole entry): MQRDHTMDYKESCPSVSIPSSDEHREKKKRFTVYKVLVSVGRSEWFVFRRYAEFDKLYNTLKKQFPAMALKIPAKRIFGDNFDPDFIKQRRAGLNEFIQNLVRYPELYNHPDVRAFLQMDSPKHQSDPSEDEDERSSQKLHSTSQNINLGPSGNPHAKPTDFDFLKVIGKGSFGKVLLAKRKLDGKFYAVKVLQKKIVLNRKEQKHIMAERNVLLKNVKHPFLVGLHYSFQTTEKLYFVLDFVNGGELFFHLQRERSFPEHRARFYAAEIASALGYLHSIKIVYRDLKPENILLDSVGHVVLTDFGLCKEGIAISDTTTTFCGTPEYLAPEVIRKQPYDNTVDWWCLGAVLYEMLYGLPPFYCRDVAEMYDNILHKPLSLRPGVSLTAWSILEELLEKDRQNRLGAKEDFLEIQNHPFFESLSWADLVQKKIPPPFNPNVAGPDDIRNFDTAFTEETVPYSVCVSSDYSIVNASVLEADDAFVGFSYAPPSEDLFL

[7] = biological target: T3, Serine/threonine-protein kinase Sgk3 (Homo sapiens); settings: at 1 µM
[8] = biological target: 5'-AMP-activated protein kinase catalytic subunit alpha-1 (Homo sapiens) (UniProt Q13131); settings: at 0.1 µM
5'-AMP-activated protein kinase catalytic subunit alpha-1 (Homo sapiens), sequence (Q13131 whole entry, looked up): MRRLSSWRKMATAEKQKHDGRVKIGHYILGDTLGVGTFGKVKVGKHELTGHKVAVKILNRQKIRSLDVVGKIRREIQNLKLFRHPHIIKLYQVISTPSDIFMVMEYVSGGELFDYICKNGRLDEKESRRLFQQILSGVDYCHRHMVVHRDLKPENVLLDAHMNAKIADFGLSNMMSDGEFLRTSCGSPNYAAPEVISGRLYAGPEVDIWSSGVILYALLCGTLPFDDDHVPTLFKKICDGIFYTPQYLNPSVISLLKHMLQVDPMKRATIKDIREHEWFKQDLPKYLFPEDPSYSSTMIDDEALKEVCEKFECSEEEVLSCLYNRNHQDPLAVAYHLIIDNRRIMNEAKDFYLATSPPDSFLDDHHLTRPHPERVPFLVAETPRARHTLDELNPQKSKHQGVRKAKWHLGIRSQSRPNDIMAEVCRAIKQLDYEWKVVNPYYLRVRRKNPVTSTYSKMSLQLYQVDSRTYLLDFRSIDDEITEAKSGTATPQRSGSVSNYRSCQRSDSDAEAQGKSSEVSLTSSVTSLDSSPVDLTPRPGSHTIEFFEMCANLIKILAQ

[9] = biological target: 5'-AMP-activated protein kinase catalytic subunit alpha-1 (Homo sapiens) (UniProt Q13131); settings: at 1 µM
[10] = biological target: 5'-AMP-activated protein kinase catalytic subunit alpha-2 (Homo sapiens) (UniProt P54646); settings: at 0.1 µM
5'-AMP-activated protein kinase catalytic subunit alpha-2 (Homo sapiens), sequence (P54646 whole entry, looked up): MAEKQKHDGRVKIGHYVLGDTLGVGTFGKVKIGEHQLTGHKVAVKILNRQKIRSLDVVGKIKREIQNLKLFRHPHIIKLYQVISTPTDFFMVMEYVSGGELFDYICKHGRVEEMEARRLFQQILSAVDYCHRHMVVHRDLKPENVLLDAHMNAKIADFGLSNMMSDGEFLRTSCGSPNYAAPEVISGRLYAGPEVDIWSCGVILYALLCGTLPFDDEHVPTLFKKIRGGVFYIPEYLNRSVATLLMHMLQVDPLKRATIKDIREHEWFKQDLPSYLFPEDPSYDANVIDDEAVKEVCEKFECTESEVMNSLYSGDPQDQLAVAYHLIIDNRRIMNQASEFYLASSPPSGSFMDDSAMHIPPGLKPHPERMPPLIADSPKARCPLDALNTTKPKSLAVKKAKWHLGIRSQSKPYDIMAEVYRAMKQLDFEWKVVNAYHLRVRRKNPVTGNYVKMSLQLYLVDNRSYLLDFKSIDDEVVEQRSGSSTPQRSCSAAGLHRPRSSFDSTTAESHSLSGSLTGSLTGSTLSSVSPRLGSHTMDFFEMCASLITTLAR

[11] = biological target: 5'-AMP-activated protein kinase catalytic subunit alpha-2 (Homo sapiens) (UniProt P54646); settings: at 1 µM
[12] = biological target: T4, NUAK family SNF1-like kinase 1 (Homo sapiens) (UniProt O60285); settings: at 0.1 µM
T4 sequence (whole entry): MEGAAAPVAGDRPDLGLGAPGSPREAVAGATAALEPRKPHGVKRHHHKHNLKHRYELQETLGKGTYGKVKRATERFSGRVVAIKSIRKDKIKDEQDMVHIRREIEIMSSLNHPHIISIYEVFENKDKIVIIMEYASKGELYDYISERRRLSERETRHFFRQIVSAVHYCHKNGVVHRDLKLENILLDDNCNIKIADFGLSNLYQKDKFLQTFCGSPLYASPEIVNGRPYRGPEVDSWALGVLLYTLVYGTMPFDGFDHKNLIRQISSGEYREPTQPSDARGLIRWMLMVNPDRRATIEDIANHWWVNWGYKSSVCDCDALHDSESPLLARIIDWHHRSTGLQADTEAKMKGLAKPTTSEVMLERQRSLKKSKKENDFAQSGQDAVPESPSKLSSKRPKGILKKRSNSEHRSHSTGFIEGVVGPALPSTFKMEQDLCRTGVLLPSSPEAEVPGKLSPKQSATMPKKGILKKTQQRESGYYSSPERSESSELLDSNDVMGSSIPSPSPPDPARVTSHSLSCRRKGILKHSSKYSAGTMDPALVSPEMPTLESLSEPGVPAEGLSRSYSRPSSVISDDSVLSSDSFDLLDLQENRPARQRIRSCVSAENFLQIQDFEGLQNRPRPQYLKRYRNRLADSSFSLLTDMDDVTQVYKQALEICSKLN

[13] = biological target: T4, NUAK family SNF1-like kinase 1 (Homo sapiens); settings: at 1 µM
[14] = biological target: T5, Serine/threonine-protein kinase BRSK1 (Homo sapiens) (UniProt Q8TDC3); settings: at 0.1 µM
T5 sequence (whole entry): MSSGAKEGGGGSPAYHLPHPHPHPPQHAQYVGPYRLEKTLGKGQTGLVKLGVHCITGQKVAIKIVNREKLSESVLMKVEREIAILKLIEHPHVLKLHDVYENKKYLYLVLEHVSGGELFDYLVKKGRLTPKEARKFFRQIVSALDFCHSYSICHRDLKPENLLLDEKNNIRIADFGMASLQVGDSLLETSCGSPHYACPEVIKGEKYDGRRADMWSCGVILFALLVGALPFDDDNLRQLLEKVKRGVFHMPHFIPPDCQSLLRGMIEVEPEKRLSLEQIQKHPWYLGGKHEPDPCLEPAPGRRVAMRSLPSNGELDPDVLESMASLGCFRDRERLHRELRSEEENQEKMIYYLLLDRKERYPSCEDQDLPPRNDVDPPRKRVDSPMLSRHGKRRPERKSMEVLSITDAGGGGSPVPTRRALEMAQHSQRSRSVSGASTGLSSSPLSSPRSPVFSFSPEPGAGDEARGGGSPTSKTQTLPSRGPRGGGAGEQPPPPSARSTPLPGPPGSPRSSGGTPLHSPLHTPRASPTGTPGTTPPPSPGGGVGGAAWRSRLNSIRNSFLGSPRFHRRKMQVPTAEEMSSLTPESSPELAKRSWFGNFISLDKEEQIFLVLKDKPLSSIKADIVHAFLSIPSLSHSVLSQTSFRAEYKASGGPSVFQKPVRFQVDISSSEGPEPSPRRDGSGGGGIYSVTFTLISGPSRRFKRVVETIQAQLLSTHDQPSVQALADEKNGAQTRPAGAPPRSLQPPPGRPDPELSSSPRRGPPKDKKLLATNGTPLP

[15] = biological target: T5, Serine/threonine-protein kinase BRSK1 (Homo sapiens); settings: at 1 µM
[16] = biological target: T6, Serine/threonine-protein kinase BRSK2 (Homo sapiens) (UniProt Q8IWQ3); settings: at 0.1 µM
T6 sequence (whole entry): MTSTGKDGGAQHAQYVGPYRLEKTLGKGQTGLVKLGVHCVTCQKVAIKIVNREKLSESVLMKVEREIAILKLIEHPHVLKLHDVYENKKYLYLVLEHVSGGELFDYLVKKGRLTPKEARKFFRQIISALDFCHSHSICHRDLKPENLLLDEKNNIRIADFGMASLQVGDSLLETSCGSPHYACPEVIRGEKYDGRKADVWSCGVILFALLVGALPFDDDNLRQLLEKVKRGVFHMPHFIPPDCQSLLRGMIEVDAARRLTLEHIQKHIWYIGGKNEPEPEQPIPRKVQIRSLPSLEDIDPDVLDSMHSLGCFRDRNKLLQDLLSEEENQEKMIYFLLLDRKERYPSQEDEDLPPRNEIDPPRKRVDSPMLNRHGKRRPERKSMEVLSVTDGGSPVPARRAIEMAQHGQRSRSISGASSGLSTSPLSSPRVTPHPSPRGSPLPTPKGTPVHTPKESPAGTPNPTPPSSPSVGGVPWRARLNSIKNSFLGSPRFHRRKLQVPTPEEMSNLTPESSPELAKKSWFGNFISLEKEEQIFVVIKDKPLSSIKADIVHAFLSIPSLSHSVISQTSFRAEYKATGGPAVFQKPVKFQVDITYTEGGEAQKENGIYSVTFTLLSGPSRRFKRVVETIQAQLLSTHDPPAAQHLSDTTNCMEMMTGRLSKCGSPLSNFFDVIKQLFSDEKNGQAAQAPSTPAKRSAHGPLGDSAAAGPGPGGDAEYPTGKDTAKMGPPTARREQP

[17] = biological target: T6, Serine/threonine-protein kinase BRSK2 (Homo sapiens); settings: at 1 µM
[18] = biological target: Calcium/calmodulin-dependent protein kinase type 1D (Homo sapiens) (UniProt Q8IU85); settings: at 0.1 µM
Calcium/calmodulin-dependent protein kinase type 1D (Homo sapiens), sequence (Q8IU85 whole entry, looked up): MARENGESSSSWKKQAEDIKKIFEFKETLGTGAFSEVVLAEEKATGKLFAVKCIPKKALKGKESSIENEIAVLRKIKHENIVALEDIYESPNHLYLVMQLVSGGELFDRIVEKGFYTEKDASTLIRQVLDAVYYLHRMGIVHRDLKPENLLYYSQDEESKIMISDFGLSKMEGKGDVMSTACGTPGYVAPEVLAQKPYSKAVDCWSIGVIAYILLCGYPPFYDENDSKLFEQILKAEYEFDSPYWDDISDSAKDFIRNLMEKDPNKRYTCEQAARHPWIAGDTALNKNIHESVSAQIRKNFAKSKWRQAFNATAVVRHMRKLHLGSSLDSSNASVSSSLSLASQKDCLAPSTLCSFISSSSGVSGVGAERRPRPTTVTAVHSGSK

[19] = biological target: Calcium/calmodulin-dependent protein kinase type 1D (Homo sapiens) (UniProt Q8IU85); settings: at 1 µM
[20] = biological target: Calcium/calmodulin-dependent protein kinase type II subunit alpha (Homo sapiens) (UniProt Q9UQM7); settings: at 0.1 µM;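 further: reported values are averages (mean inhibition of CAMK2A)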
Calcium/calmodulin-dependent protein kinase type II subunit alpha (Homo sapiens), sequence (Q9UQM7 whole entry): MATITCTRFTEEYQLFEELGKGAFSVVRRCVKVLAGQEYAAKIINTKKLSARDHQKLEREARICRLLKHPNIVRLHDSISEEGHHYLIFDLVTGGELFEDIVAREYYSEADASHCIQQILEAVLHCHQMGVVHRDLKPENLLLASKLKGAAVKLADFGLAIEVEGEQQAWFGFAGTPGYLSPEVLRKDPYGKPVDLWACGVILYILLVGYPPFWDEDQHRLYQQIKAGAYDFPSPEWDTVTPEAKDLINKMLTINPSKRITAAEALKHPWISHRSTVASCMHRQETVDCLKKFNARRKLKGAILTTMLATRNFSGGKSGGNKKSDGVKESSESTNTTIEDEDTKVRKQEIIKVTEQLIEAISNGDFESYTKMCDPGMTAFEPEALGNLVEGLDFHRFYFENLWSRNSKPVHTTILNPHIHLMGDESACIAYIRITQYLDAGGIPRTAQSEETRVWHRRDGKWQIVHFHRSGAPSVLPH

Ribosomal protein S6 kinase alpha-6 (Homo sapiens), sequence (Q9UK32 whole entry): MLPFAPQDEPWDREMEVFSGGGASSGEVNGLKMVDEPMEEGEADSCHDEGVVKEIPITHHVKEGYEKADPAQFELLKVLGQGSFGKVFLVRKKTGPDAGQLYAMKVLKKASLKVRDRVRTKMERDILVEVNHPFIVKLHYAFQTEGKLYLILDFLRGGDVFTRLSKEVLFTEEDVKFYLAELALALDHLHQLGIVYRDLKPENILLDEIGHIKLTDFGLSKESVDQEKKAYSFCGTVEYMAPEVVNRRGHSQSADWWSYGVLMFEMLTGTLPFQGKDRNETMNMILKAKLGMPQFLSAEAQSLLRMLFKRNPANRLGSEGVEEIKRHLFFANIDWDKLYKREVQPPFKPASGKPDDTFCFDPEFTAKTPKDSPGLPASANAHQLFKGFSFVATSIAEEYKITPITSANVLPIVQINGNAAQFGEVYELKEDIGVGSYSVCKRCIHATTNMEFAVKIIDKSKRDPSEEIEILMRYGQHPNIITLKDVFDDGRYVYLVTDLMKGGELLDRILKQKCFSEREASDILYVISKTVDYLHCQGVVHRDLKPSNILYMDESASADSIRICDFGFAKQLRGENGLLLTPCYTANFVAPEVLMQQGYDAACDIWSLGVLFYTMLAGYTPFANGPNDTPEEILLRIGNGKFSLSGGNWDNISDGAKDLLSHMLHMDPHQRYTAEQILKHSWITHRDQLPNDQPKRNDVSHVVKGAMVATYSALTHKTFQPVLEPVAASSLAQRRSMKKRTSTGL

Row | Structure (SMILES) | inhibition [1] [%] | inhibition [2] [%] | inhibition [3] [%] | inhibition [4] [%] | inhibition [5] [%] | inhibition [6] [%] | inhibition [7] [%] | inhibition [8] [%] | inhibition [9] [%] | inhibition [10] [%] | inhibition [11] [%] | inhibition [12] [%] | inhibition [13] [%] | inhibition [14] [%] | inhibition [15] [%] | inhibition [16] [%] | inhibition [17] [%] | inhibition [18] [%] | inhibition [19] [%] | inhibition [20] [%]
1 | COc1ccc2[nH]c3c4[nH]c5ccc(OC)cc5c4c4c(c3c2c1)C(=O)NC4=O | 88 | 21.8 | 63.8 | 16.6 | 59.4 | 9.76 | 40.2 | 37 | 78 | 17.9 | 51.6 | 78 | 77.3 | 71.3 | 102 | 92.2 | 94.9 | 6.96 | 39.6 | 6.99
2 | O=C(Nc1n[nH]c2cc(-c3ccc(F)cc3)ccc12)C1CC1 | 4.8 | 2.59 | 3.89 | 3.3 | 6.36 | 3.83 | 8.97 | 1.21 | 4.56 | 3.71 | 6.01 | 0.71 | 2.52 | 4.68 | 26.2 | 6.41 | 33.5 | 0.43 | 1.06 | 0.76
3 | Nc1nc(-c2cccc(Cl)c2)c(-c2ccc3ncccc3n2)s1 | 2.73 | 4.41 | 5.86 | 2.07 | 3.59 | 4.35 | 6.98 | 3.09 | 5.53 | 3.05 | 3.28 | -2.86 | 5.81 | 0.2 | 1.68 | 1.95 | 4.51 | -0.44 | 0.6 | 3.5
4 | N#Cc1c(NC(=O)CN2CCOCC2)sc2c1CCCC2 | 1.35 | 0.28 | 5.76 | 2.3 | 4.38 | 3.14 | 4.05 | 3.31 | 4.25 | 1.66 | 2.26 | 2.61 | 4.86 | 0.57 | 1.52 | 2.72 | 3.03 | -0.19 | 0.36 | 3.08
5 | Cc1cccc(Nc2ncc(-c3ccccc3)o2)c1 | 2.13 | 1.63 | 2.62 | 3.96 | 2.16 | 0.65 | 1.3 | 3.82 | 4.04 | 4.67 | 6.16 | 2.69 | 19.2 | 0.14 | 0.64 | 1.19 | 4.26 | 1.45 | 3.78 | 4.05
6 | COc1cc(/C=N/Nc2ncnc3[nH]ncc23)ccc1O | 13.3 | 13 | 54.4 | 6.14 | 19.9 | 3.82 | 5.26 | 5.24 | 20.5 | 2.66 | 20.2 | 6.98 | 27.6 | 1.12 | 18 | 4.62 | 22.9 | 1.07 | 5.49 | 2.62
7 | CCCN(CCS(C)(=O)=O)Cc1ccc(-c2ccc3ncnc(Nc4ccc(OCc5cccc(F)c5)c(Cl)c4)c3c2)o1 | 0.41 | 0.88 | 2.15 | 0.16 | -0.86 | 2.21 | 1.28 | 0.05 | 1.68 | 2.47 | 2.91 | -7.52 | 4.57 | 1.22 | 3.8 | 1.68 | 7.08 | 0.15 | 1.73 | 0.86
